According to paper PMC7819943, “Rice protein-binding microarrays: a tool to detect cis-acting elements near promoter regions in rice”:
Whole data set: some 68,000 sequences, median “fluorescence intensity (a.u.)” near 9,100, cut for the highest 2% near 16,000. The entries come from a sample that favours the highest values as a whole.

target: OsWRKY34 (Oryza sativa, UniProt Q0JBA9 1-250); experiment: protein-binding microarray (RPBM); PBS, 2% BSA, 51.3 ng/ul salmon testes DNA, 50 uM zinc acetate, 200 nM TF, 25 C, 1 h; high values mean tight binding; settings: protein: recombinant; tags: N-terminal polyhistidine and DsRed monomer fusion (pET32a); label: CyDye5-dUTP incorporated in the synthesized complementary strand; 3' TTTTT single-stranded linker to array surface; dsDNA, one strand shown
Method in brief: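 The binding signal is fluorescence intensity per array feature (arbitrary units). Readings came from an Axon 4000B scanner after a washed, 2% BSA-blocked, double-stranded custom Agilent array had been incubated for 1 h at 25 °C with 200 nM protein and 50 µM zinc acetate. The protein was a Ni–NTA-purified transcription factor fused N-terminally to polyhistidine and DsRed, expressed in E. coli BL21-CodonPlus.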

Chain of OsWRKY34 (Q0JBA9 entry or part of it): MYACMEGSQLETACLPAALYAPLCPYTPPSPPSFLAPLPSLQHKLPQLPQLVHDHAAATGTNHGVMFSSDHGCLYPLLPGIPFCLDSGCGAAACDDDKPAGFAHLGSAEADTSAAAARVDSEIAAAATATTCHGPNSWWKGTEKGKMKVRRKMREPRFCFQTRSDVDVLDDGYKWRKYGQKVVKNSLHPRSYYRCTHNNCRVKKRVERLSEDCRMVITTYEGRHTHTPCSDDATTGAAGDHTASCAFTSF

Sequence | binding signal
TAGGTTTTTTTTTACTTTTTAACTTGGCTGATTTTATTGACGGAGTCACCTAGTGCAG | 8760 fluorescence intensity (a.u.)
AGGAGGTGTTGTTTCTTGCGATCTTGGGTTGATTGATATGCGGAGTCACCTAGTGCAG | 8460 fluorescence intensity (a.u.)
CGTCCTTATTGTGGTTTTCCACGTGTTTGTCTCTGTGTTTCGGAGTCACCTAGTGCAG | 13300 fluorescence intensity (a.u.)
GGGGTGGACTGGGGTGTTTGGCTGCGTGAGTGCGGAGCGGCGGAGTCACCTAGTGCAG | 8920 fluorescence intensity (a.u.)
TATATACTTTCATGGGTCTATATTTATATGTATGTATACACGGAGTCACCTAGTGCAG | 8690 fluorescence intensity (a.u.)
TTTCATGTTCGTGAAAATTATACATTTTATATGCGCCTTTCGGAGTCACCTAGTGCAG | 8720 fluorescence intensity (a.u.)
CCGACCCGACCCGACCACCCACCGGCGAGGCCCACTCCGTCGGAGTCACCTAGTGCAG | 8620 fluorescence intensity (a.u.)
GGCGGTGGGTGGGTGGAGCCGTGGAGGGATGGAGGGAGGGCGGAGTCACCTAGTGCAG | 37900 fluorescence intensity (a.u.)
GATGACGCCGTTGACTTTTTCTCACATGTTTGACCAATCGCGGAGTCACCTAGTGCAG | 36900 fluorescence intensity (a.u.)
ACATTGTTCTCTCTTTTACGGCCTTTTTTTTTTCTGAATTCGGAGTCACCTAGTGCAG | 17900 fluorescence intensity (a.u.)
GAGGAAACATCTATCCCGGTCAAAGCCTGAGCATGTACACCGGAGTCACCTAGTGCAG | 8210 fluorescence intensity (a.u.)
TAATAGATGACGCCGTTGACTTTTTCTCACATGTTTGACCCGGAGTCACCTAGTGCAG | 33000 fluorescence intensity (a.u.)
GCGAGAGGGGACTGGGGAGGGGAGGGGCGGCGCTCGCTGGCGGAGTCACCTAGTGCAG | 12500 fluorescence intensity (a.u.)
GAGTACTCGTCCGGGGTTTTTAACTTTTTGCCACTTTTAACGGAGTCACCTAGTGCAG | 9100 fluorescence intensity (a.u.)
GTGATGTGCTGCAACCTCGCCGCCAGCCGCGCCCTGTGCGCGGAGTCACCTAGTGCAG | 8560 fluorescence intensity (a.u.)
ATGGGTTGGGACTGTCCTGGTGCGCGATTACTAACGTGGACGGAGTCACCTAGTGCAG | 8790 fluorescence intensity (a.u.)
TCTAGATTTATCCCCATTTTTGGCTGGGCCTTCTATTTAACGGAGTCACCTAGTGCAG | 8720 fluorescence intensity (a.u.)
AATGTTTGACGCCGTTGACTTTTTTAAAAATGTTTGGCCGCGGAGTCACCTAGTGCAG | 29800 fluorescence intensity (a.u.)
ACACGATATAGTCATTGCAATTATCACGGATCCAGGTCCTCGGAGTCACCTAGTGCAG | 8560 fluorescence intensity (a.u.)
GGAGATACGGCGAGGGGAGGGGACGGAGGGGCGGGGTGCGCGGAGTCACCTAGTGCAG | 24700 fluorescence intensity (a.u.)
TAGCAACTCCGTTCTTTTTCTTCTTTTCTCTCACTCACTCCGGAGTCACCTAGTGCAG | 8360 fluorescence intensity (a.u.)
TATGGTATTTGGGTTAAAGAACGAAAATCGAACTCGCTGTCGGAGTCACCTAGTGCAG | 8160 fluorescence intensity (a.u.)
TTGGGGTCGAGATATCCGGTTTTGTGGTTTAGGGTCATGTCGGAGTCACCTAGTGCAG | 9090 fluorescence intensity (a.u.)
CCTAGTCGGCTTCGCCTCCGCTTCCTCGTCTCGTCTCCCTCGGAGTCACCTAGTGCAG | 8160 fluorescence intensity (a.u.)

Sequence | binding signal
ATGTTCAGTAGTTAAAGAGGATACTGGCCACATGCTTGACCGGAGTCACCTAGTGCAG | 8790 fluorescence intensity (a.u.)
GGCATTTGGGTGTTATGCATGCCGGCCGGCCCGTACGTACCGGAGTCACCTAGTGCAG | 11700 fluorescence intensity (a.u.)
TGGTCTTGCTGGTTGCTGCGTATTTGGCTGTATTGGTTATCGGAGTCACCTAGTGCAG | 8380 fluorescence intensity (a.u.)
TACCATTTCTTTCTTGCTTTTTTAATGCCTAAATCATCTTCGGAGTCACCTAGTGCAG | 8050 fluorescence intensity (a.u.)
AACCCATTTTCTGCTCTGCTCTTGCTTTGCTTTGCATTTCCGGAGTCACCTAGTGCAG | 14000 fluorescence intensity (a.u.)
TTGTCAGTTTTCTCTAAACCACAGTAATTAGTCAGTTTCACGGAGTCACCTAGTGCAG | 8420 fluorescence intensity (a.u.)
GGTCCCGTTCCGATCCTCACTCGGTCACTCATCTTTCCTTCGGAGTCACCTAGTGCAG | 8730 fluorescence intensity (a.u.)
GGTTGGCTTCTTCTCGGTTTGTTCGTTCCTTGTGGTCGAGCGGAGTCACCTAGTGCAG | 8240 fluorescence intensity (a.u.)
TGCCCGACTTGGCTTTCTCCTCCTCTCTCCTCCCGCAACCCGGAGTCACCTAGTGCAG | 8600 fluorescence intensity (a.u.)
GTTTATCTCTATCTTTTTTTCATCTTCTCTCTATATATATCGGAGTCACCTAGTGCAG | 11000 fluorescence intensity (a.u.)
CTCTGACTCTCTGTTCCAATTCCCACACGTTTCTCTCGCGCGGAGTCACCTAGTGCAG | 14800 fluorescence intensity (a.u.)
AGACGGAGGAGGACAAGGACATAGGGGAGGAGGGGCGAGGCGGAGTCACCTAGTGCAG | 9530 fluorescence intensity (a.u.)
GGCCCCACGTTTCATCCTCACGACCGTGTCCAACCCAGGGCGGAGTCACCTAGTGCAG | 10300 fluorescence intensity (a.u.)
GGCGTGTTGGTGTGCGTGGATTGGGTGGGTGAGGAGGATGCGGAGTCACCTAGTGCAG | 13000 fluorescence intensity (a.u.)
GGATTTTTGACGGGGTTTTGCAACGGACTTGACTTGTTTACGGAGTCACCTAGTGCAG | 8320 fluorescence intensity (a.u.)
ACCCACCACAACCAGTGATCAGACACCACCTACCGCGCGCCGGAGTCACCTAGTGCAG | 8330 fluorescence intensity (a.u.)
ACATTTTGACTTTTGCCAAAGTCAAACTGCTTTAAGTTTGCGGAGTCACCTAGTGCAG | 11900 fluorescence intensity (a.u.)
TTTGGTAAGATTTGAACGGTTGGTTGTATAGGTCATTGACCGGAGTCACCTAGTGCAG | 16900 fluorescence intensity (a.u.)
ACTGGTTTTACACATTATGTGGGCTAACTTAATACTCCTTCGGAGTCACCTAGTGCAG | 8040 fluorescence intensity (a.u.)
AAGATTTGCTGGGAGGGTGGGGTGGGGATTAGTCCCTAAACGGAGTCACCTAGTGCAG | 24500 fluorescence intensity (a.u.)
TTGACCTTTTCTCACATGTTTAACCATTCGTCTTATTTAACGGAGTCACCTAGTGCAG | 13500 fluorescence intensity (a.u.)
GAACGTCTGGACGTTGGAACACTCCATGTTTTTGTCTGATCGGAGTCACCTAGTGCAG | 8740 fluorescence intensity (a.u.)
AAGTTTTCGCGTCCAACTTTCATCGTTCGTCTTATTTGAACGGAGTCACCTAGTGCAG | 10600 fluorescence intensity (a.u.)
